Results on 40 compounds are retold here after PubChem BioAssay (NCI).

Molecules are shown by their SMILES. Compounds without any hit were thinned out: in the full panel of roughly 79,000, 15% have a hit. A number with no mark means an inactive call. No stated cut-off is given here; in the data, active means growth inhibition above about 70%; inactive means the rest.

A short description of this experiment: NCI Yeast Anticancer Drug Screen. Data for the bub3 strain (AID 167). As to conditions: S. cerevisiae bub3 mutant strain, at 50.0 µM, hits give high values. The protocol: Growth inhibition of yeast strains with defined genetic alterations is measured as a screen for potential anti-cancer activity. Selected strains with alterations in DNA damage repair or cell cycle control were exposed to compounds and growth inhibition was measured relative to vehicle treated controls. The strain used in this assay is bub3
As to `Cc1ccc(-c2cc(=O)c3cc(C)c(C)c(C(=O)O)c3o2)cc1[N+](=O)[O-]`, the growth inhibition is 2%.

`Cc1c([N+](=O)[O-])ccc2c(NCCCN(C)C)ccnc12`: the growth inhibition is -14.3%.

For `C/C(CC(=O)Nc1ccc(C)c(C)c1)=N\NC(N)=S`, the growth inhibition was 0.05%.

As to `CN(C)c1ccc2c(c1)c1cc(N(C)C)ccc1n2Cc1ccccc1`, the growth inhibition is 1.95%.

`CCCCCOS(=O)(=O)O`: the growth inhibition was -0.25%.

As for `Cc1ccc(CN(C)C)c(C(O)c2ccccc2)c1` (stereo not given), the growth inhibition was 6.6%.

Consider `O=C(OCCO)c1ccccc1O`, for which the growth inhibition is -0.9%.

As to `CCN(CC)CCOC(=O)c1ccc(N=Nc2cc(NC(C)=O)ccc2O)cc1`, the growth inhibition is 2.35%.

In the case of `CC(=O)c1cccc(NC(=O)Nc2cccc3ccccc23)c1`, the growth inhibition was 15.7%.

As for `O=C(CSc1nnc(Cc2ccccc2)o1)Nc1ccc(Cl)cc1Cl`, the growth inhibition is -10.2%.

As to `C=C1C(=O)OC2/C=C(/CO)C3(O)CC(O)C(C)(CC(OC(=O)/C(C)=C/C)C12)O3` (stereo not given), the growth inhibition was 0.85%.

For `O=C(CCOP(=O)(NCCCl)NCCCl)c1ccccc1`, the growth inhibition is -11.7%.

Turning to `O=C(O)[C@@H]1[C@@H]2C[C@@H]3[C@H](OC(=O)[C@@H]31)[C@@H]2O`, the growth inhibition was -15.8%.

Regarding `CS(=O)(=O)NCC1OC(n2cnc3c(N)ncnc32)C(O)C1O` (stereo not given), the growth inhibition is 30.5%.

For the compound `C[C@@H](CO)OCOCc1ccccc1`, the growth inhibition is 7.3%.

As for `NC(=O)c1cc(Br)ccc1O`, the growth inhibition was -19.4%.

As for `CN(C)c1cccc(/C=C(\C#N)c2ccccc2)c1`, the growth inhibition is 54.1%.

In the case of `O=C1NC2c3ccccc3CCC12` (stereo not given), the growth inhibition was 8.65%.

Take `CC(=O)Nc1ccc(/C=C2\C(=O)Nc3ccccc32)cc1`: the growth inhibition was -8.5%.

In the case of `CCc1nc(N)nc(N)c1-c1ccc(Cl)c(S(=O)(=O)O)c1`, the growth inhibition is -15.1%.

`CCCOC(=O)/C=C/c1ccc(OC)cc1`: the growth inhibition was -14.4%.

For `O=C(Nc1ccc2[nH]c3c(-c4ccccc4)nccc3c2c1)c1ccccc1[N+](=O)[O-]`, the growth inhibition is -2.75%.

Consider `CC(C)(c1ccsc1)c1sccc1C(=O)O`, for which the growth inhibition was -2.95%.

For `NC(N)=NC(N)=Nc1cnccn1`, the growth inhibition was -10.5%.

For `Cn1c(=O)c2[nH]c(C3CC(=O)CC(c4nc5c([nH]4)c(=O)n(C)c(=O)n5C)N3)nc2n(C)c1=O` (stereo not given), the growth inhibition is -27.4%.

With `NCCCn1c2ccccc2c2cnccc21`, the growth inhibition was 1.05%.

Take `[N-]=[N+]=Nc1ccc2[nH]c3ccccc3c(=O)c2c1`: the growth inhibition was -16.9%.

Regarding `COc1ccc(-c2cc(C(=O)O)c3cc4ccccc4cc3n2)cc1Br`, the growth inhibition is 2.95%.

In the case of `CC1(n2nc(-c3ccccc3)n(-c3ccccc3)c2=O)CSC1`, the growth inhibition is -15.8%.

Consider `COC1=CC(=O)N(C)C(O)C1(C#N)OC1OC(CO)C(O)C(O)C1O` (stereo not given), for which the growth inhibition is -17.9%.

For the compound `Cc1ccc(S(=O)(=O)Nc2nnc(CC(C)C)s2)cc1`, the growth inhibition is 40.9%.

`COC(=O)[C@@]1(C(C)CC(=O)O)CCCCC1=O` (stereo not given in full): the growth inhibition was -20.8%.

With `CC(=O)N=C1N(/C=C2\C(=O)Oc3ccccc3C2=O)C(=O)/C(=C/c2ccccc2Cl)N1C`, the growth inhibition is -16.9%.

Consider `c1ccc(C(c2ccccc2)c2cc(-c3cc(C(c4ccccc4)c4ccccc4)[nH]n3)n[nH]2)cc1`, for which the growth inhibition was -11.6%.

As to `Cc1cc(C)c(NS(=O)c2cccc(C(F)(F)F)c2)c(C)c1` (stereo not given), the growth inhibition is -31.4%.

As for `CCn1c(=O)c2[nH]c(Cl)nc2n(CC(C)Cl)c1=O` (stereo not given), the growth inhibition was 5.35%.

As to `Nc1ccc(S(=O)(=O)/N=C(\NS(=O)(=O)c2ccc(N)cc2)c2ccccc2)cc1`, the growth inhibition is 5.85%.

As to `CC1(C)C(CC(=O)O)CCCC1CC(=O)O` (stereo not given), the growth inhibition was -11.4%.

As for `N#CSc1nc[nH]c1C(N)=O`, the growth inhibition was -26.3%.

With `Cc1cc(Cl)ccc1OCC(=O)OCCBr`, the growth inhibition is -22.9%.
